Drawing on PubChem BioAssay, this text covers composite z-score and z-score for 5 compounds.

Assay [1] in a line: small molecules captured by biotinylated probe aFSTL3 – biochemical, small-molecule microarray, fluorescence 635/667, stem cell growth factor project, primary screen (AID 1064).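 Further: measures binding of the biotinylated anti-FSTL3 antibody to printed compounds.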 The conditions noted are these: higher = more signal.
The nature of assay [2]: binders from COS7 lysate, DM2A8 probe, primary screen, torsin A project, cell lysate, small-molecule microarray, fluorescence 635/667 (AID 1065). The conditions noted are these: higher = more signal, COS7 lysate expressing mutant human TOR1A.
A short description of assay [3]: small molecules captured by biotinylated probe aFGF2 – biochemical, small-molecule microarray, fluorescence 635/667, stem cell growth factor project, primary screen (AID 1067).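 Further: measures binding of biotinylated aFGF2 protein to printed compounds on slides; z-score merges feature fluorescence and signal-to-noise across triplicate slides.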 The conditions noted are these: higher = more signal.
The nature of assay [4]: small molecules captured by biotinylated probe aFGF10 – biochemical, small-molecule microarray, fluorescence 635/667, stem cell growth factor project, primary screen (AID 1071).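 Further: score merges 667 nm spot intensity and signal to noise from triplicate slides.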 Particulars: higher = more signal.
Assay [5] deals with Neurogenic locus notch homolog protein 2 (Homo sapiens) (UniProt Q04721). As to the kind of experiment: small molecules binding Notch2 protein – biochemical, small-molecule microarray, 635 nm fluorescence, stem cell growth factors, primary screen (AID 1073). The conditions noted are these: higher = more signal.
For assay [6], the target named is Pro-neuregulin-1, membrane-bound isoform (Homo sapiens) (UniProt Q02297). As to the kind of experiment: small molecules binding neuregulin-1 protein – biochemical, small-molecule microarray, fluorescence 635/667, psychiatric disease protein project, primary screen (AID 1075).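 Further: score combines 667 nm spot fluorescence with signal to noise.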 The conditions noted are these: NRG1 binding, 635 nm fluorescence, higher = more signal.
Assay [7] has as its system Neuregulin-1 EGF-like domain. As to the kind of experiment: small molecules binding NRG1 EGF domain – biochemical, small-molecule microarray, 635 nm fluorescence, primary screen (AID 1081).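 Further: binding of the protein to compounds printed on small-molecule microarray slides.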 Particulars: higher = more signal.
A short description of assay [8]: FRG1 expression reporter modulators in myotubes – cell-based, C2C12 myotubes, firefly/Renilla luciferase, luminescence, FRG1 inhibition for FSHD, primary screen (AID 1084). Particulars: FRG1 promoter luciferase, higher = more signal, called active from +8 up or from −8 down.
Assay [9] is described as follows: small molecules captured by biotinylated probe aFST – biochemical, small-molecule microarray, fluorescence 635/667, stem cell growth factor project, primary screen (AID 1086).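 Further: score merges 667 nm fluorescence with signal-to-noise of each printed compound spot.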 The conditions noted are these: higher = more signal.
The nature of assay [10]: binders of probe aHhip on microarray, primary screen, stem cell growth factor project, biochemical, small-molecule microarray, fluorescence 635/667 (AID 1087).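 Further: score merges spot fluorescence at 667nm with spot signal to noise ratio.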 The conditions noted are these: higher = more signal.
Assay [11] relates to PRMT1 (protein arginine N-methyltransferase 1). As to the kind of experiment: small molecules binding arginine methyltransferase PRMT1 – biochemical, small-molecule microarray, 635 nm fluorescence, primary screen (AID 1088).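 Further: binding of Prmt1 protein to compounds spotted on small-molecule microarray slides.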 The conditions noted are these: higher = more signal.
A short description of assay [12]: growth effects on S. cerevisiae YJM789 – YJM789 clinical isolate, OD600, 24 h, basal, primary screen (AID 1089).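 Further: growth of clinical yeast isolate S. cerevisiae YJM 789 seeded 1000 cells per well; test concentration not given here.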 Particulars: higher = more signal, called active from +8 up or from −8 down.
The nature of assay [13]: S. pombe growth modifiers, basal conditions – strain 972, OD600, 24 h, no modulator, primary screen (AID 1090).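 Further: basal condition with compound alone and no growth modifier present; test concentration not given here.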 Particulars: S. pombe 972 growth, higher = more signal, called active from +8 up or from −8 down.
A short description of assay [14]: budding yeast growth modifiers under rapamycin – strain BY4716, OD600, 96 h, primary screen (AID 1091). Further: test concentration not given here. Particulars: S. cerevisiae BY4716 + rapamycin, higher = more signal, called active from +8 up or from −8 down.
The target of assay [15] is Torsin-1A-interacting protein 2 (Homo sapiens) (UniProt Q8NFQ8). As to the kind of experiment: small molecules binding lysate-expressed LULL1 – cell lysate, human LULL1 lysate, 635/667 nm fluorescence, primary screen (AID 1092).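 Further: probe is lysate of COS7 cells overexpressing human LULL1; score merges per-feature 667 nm fluorescence with signal-to-noise.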 Particulars: small-molecule microarray, hLULL1 lysate binding, 635 nm fluorescence; higher = more signal.
A short description of assay [16]: optical density change of DRC41 E. coli – strain DRC41, OD650, 24 h, E. coli filamentation project, primary screen (AID 1093).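 Further: MC1000 strain lacking acrAB efflux and sulA so SOS filamentation is blocked; test concentration not given here.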 Particulars: E. coli DRC41 growth, higher = more signal, called active from +8 up or from −8 down.
Assay [17] can be described thus: probe aLefty2 binding to arrayed compounds – biochemical, biotinylated probe, 635/667 nm fluorescence, primary screen (AID 1094).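 Further: score merges spot fluorescence near 667 nm with spot signal-to-noise ratio.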 The conditions noted are these: small-molecule microarray, higher = more signal.
The test system of assay [18] is Noggin (protein binding on small-molecule microarray). As to the kind of experiment: small molecules binding Noggin protein – biochemical, 635/667 nm fluorescence, primary screen (AID 1095).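 Further: score merges 667 nm feature fluorescence with signal to noise over triplicate slides.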 Particulars: 635 nm fluorescence, higher = more signal.
Assay [19] concerns the target Neurogenic locus notch homolog protein 3 (Homo sapiens) (UniProt Q9UM47). As to the kind of experiment: small molecules binding NOTCH3 protein – biochemical, 635/667 nm fluorescence, primary screen (AID 1096). The conditions noted are these: small-molecule microarray, 635 nm fluorescence, higher = more signal.
Assay [20] in a line: probe aEGFR binding to arrayed compounds – biochemical, biotinylated probe, 635/667 nm fluorescence, primary screen (AID 1097).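 Further: probe is a biotinylated anti-EGFR antibody binding compounds printed on slides; score combines fluorescence near 667 nm and signal to noise of each spot.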 Particulars: small-molecule microarray, higher = more signal.

The structures appear in SMILES notation. Active and inactive are the calls of the source.

Pro-neuregulin-1, membrane-bound isoform (Homo sapiens), sequence (Q02297 whole entry, looked up, the tested form may be a part, canonical isoform): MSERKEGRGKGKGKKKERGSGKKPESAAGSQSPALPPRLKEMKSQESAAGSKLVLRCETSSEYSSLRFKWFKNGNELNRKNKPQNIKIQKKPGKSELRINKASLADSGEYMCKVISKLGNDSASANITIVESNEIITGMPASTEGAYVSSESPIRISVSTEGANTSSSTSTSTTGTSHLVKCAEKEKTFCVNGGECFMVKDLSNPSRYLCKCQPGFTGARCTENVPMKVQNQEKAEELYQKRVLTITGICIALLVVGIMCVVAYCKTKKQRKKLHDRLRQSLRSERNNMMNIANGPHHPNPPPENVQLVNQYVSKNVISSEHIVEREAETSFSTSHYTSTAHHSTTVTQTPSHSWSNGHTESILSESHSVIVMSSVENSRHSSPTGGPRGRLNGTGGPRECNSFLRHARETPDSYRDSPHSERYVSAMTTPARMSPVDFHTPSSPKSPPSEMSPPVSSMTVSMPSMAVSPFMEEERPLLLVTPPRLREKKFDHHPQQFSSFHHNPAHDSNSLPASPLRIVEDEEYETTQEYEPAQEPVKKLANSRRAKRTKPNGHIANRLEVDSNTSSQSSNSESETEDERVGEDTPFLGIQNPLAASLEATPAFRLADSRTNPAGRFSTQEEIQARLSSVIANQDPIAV
Torsin-1A-interacting protein 2 (Homo sapiens), sequence (Q8NFQ8 whole entry, looked up): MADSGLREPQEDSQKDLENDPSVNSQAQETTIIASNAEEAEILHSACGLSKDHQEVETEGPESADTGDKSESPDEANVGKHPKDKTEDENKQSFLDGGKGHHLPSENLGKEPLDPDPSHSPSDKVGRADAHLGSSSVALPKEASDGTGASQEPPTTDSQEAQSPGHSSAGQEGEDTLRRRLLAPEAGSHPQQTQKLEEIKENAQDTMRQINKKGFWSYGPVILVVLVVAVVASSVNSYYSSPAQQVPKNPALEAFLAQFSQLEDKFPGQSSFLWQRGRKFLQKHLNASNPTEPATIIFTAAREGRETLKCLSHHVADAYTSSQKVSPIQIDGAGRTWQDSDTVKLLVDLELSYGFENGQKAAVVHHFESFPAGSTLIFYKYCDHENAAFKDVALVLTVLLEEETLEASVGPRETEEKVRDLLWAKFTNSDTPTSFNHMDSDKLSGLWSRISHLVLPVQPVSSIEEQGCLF
Neurogenic locus notch homolog protein 3 (Homo sapiens), sequence (Q9UM47 whole entry, looked up): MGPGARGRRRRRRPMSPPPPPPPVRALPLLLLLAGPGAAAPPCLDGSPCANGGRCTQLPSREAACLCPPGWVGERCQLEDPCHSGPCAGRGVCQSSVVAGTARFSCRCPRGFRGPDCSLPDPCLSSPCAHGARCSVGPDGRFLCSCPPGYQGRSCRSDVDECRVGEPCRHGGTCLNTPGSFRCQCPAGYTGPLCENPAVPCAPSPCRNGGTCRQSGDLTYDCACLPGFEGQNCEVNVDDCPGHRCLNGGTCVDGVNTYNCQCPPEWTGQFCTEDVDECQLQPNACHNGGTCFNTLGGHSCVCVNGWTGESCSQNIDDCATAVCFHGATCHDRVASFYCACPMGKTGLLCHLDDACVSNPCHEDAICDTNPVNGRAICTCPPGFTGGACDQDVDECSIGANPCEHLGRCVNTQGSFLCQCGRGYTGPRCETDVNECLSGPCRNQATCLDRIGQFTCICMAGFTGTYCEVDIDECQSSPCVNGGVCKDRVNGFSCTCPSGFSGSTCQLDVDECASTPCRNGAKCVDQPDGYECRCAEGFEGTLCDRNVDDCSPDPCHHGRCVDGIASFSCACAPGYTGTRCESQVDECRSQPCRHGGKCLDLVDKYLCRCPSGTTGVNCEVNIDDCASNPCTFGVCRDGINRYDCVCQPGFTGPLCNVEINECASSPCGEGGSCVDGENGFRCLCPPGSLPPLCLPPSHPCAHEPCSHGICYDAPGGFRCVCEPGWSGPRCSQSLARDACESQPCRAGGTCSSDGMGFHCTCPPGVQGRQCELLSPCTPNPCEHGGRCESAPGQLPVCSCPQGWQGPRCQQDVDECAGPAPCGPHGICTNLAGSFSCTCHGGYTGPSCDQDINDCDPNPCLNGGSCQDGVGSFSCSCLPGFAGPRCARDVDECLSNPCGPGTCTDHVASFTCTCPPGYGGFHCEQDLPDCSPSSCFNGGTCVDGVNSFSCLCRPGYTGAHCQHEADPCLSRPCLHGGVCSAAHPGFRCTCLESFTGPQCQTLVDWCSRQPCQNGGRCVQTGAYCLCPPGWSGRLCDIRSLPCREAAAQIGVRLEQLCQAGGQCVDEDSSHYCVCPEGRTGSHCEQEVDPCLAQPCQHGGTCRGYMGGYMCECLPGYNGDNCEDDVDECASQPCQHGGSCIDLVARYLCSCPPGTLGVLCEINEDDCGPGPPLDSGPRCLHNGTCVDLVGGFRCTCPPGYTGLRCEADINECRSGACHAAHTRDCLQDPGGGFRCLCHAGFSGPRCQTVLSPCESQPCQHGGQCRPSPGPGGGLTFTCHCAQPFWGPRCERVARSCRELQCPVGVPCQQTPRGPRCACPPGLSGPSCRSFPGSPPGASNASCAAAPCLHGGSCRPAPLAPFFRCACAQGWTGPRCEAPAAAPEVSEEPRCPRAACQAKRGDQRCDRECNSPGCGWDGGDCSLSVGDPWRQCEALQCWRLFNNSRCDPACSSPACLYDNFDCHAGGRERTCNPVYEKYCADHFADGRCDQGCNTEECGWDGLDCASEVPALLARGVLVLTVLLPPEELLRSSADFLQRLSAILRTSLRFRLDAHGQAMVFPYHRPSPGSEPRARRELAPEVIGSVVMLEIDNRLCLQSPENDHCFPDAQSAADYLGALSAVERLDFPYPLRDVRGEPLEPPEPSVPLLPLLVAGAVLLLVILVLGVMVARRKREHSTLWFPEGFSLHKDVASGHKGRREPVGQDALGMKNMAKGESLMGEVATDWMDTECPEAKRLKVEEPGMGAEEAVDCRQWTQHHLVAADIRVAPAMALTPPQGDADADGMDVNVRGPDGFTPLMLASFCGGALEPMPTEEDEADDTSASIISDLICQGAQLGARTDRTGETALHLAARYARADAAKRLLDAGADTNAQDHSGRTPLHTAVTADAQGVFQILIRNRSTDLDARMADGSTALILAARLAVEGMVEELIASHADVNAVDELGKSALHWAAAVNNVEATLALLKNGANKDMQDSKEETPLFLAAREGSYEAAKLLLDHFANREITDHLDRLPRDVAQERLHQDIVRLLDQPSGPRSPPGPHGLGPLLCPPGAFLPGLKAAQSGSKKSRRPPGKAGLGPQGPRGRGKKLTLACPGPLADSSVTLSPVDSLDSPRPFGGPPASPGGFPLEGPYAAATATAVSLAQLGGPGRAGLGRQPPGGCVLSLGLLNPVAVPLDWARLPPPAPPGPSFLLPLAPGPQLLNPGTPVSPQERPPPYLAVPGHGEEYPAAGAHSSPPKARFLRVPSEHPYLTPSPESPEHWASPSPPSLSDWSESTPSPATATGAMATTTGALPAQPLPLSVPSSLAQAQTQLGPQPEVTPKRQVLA

Turning to `COCCOC(=O)N1C(=O)[C@@]2(c3cc(C#CCNC(N)=O)ccc31)[C@H](C(=O)N1CCN(c3ncccn3)CC1)[C@H]1C(=O)O[C@H](c3ccccc3)[C@H](c3ccccc3)N1[C@@H]2c1ccccc1OCCO`, the composite z-score was determined as 0.397 in assay [1]; 0.242 in assay [2]; 0.0811 in assay [3]; 0.947 in assay [4]; 1.12 in assay [5]; 0.727 in [6]. Further, the composite z-score in [7] was 1.09; in assay [9], 1.28; in assay [10] it was -0.204; in assay [11], 1.47; in assay [15], 1.79; in assay [17], 0.181. The composite z-score is 0.808 in assay [18], 1.12 in assay [19] and -0.0286 in assay [20]. The z-score is -0.311 (inactive) in [8]; 2.12 (inactive) in assay [12]; 1.71 (inactive) in assay [13]; 4.95 (inactive) in assay [14]; 1.72 (inactive) in assay [16].
On to `CC(C)(C)N1CC=CC23O[C@@H]4C=CCOC(=O)[C@@H]4[C@H]2C(=O)N(CCCCCO)[C@@H]3C1=O` (stereo not given in full), for which the composite z-score was 0.469 in [1]; -0.555 in assay [2]; -0.159 in [3]; -0.335 in assay [4]; -1.38 in assay [5]; 0.978 in [6]. Besides, the composite z-score in assay [7] is 1.33; in assay [9], 0.411; in assay [10] it was -0.339; in assay [11], -0.396; in [15] it was 0.735; in assay [17], -0.215. Besides, the composite z-score is -0.617 in assay [18], -0.374 in [19] and -0.224 in assay [20]. The z-score in assay [8] was 0.952 (inactive); in [12] it was -0.256 (inactive); in assay [13] it was -0.0499 (inactive); in [14], -0.177 (inactive); in assay [16], 0.385 (inactive).
Regarding `Cc1ccc(S[C@]2(C(=O)NCc3ccccc3)CC(=O)N(Cc3ccccc3Cl)[C@@H]2c2ccc(CO)cc2I)cc1`, the composite z-score in [1] is 0.715; in assay [2] it was -1.06; in assay [3], -0.104; in assay [4], -0.638; in assay [5], -0.848; in assay [6], 0.288. The composite z-score is 0.539 in [7]; -0.319 in [9]; -0.0645 in assay [10]; 1.08 in assay [11]; 1.65 in [15]; 0.114 in assay [17]. The composite z-score in assay [18] is -1.07; in assay [19], -0.109; in assay [20] it was -0.168. The z-score in [8] was -0.0143 (inactive); in [12] it was -3.68 (inactive); in assay [13], -3.05 (inactive); in assay [14], 0.103 (inactive); in [16] it was -0.592 (inactive).
As to `COCCOC(=O)N1C(=O)[C@@]2(c3cc(C#CCNC(N)=O)ccc31)[C@H](c1ccc(O)cc1)N1[C@H](c3ccccc3)[C@H](c3ccccc3)OC(=O)[C@H]1[C@@H]2C(=O)NC[C@H](O)c1ccccc1`, the composite z-score in assay [1] amounted to 0.134; in [2], 1.16; in assay [3], 0.109; in assay [4] it was 0.846; in assay [5] it was 1.01; in assay [6], 0.743. In addition, the composite z-score came to 0.866 in [7]; 1.55 in [9]; 0.127 in [10]; 1.55 in assay [11]; 1.62 in assay [15]; 0.434 in [17]. Moreover, the composite z-score in assay [18] was 0.664; in assay [19], 1.06; in [20], 0.0586. In addition, the z-score is -0.463 (inactive) in assay [8]; 0.71 (inactive) in assay [12]; 1.2 (inactive) in assay [13]; 0.611 (inactive) in assay [14]; -0.675 (inactive) in assay [16].
With `CC(C)C[C@@H]1NC(=O)[C@H]2C[C@@H](C(=O)NCCCCCNC(=O)CS)[C@@H](c3cccc(OCCO)c3)N2C1=O`, the composite z-score in [1] was -0.197; in [2], 0.235; in assay [3], -0.0474; in [4], 0.387; in assay [5], 1.25; in assay [6] it was 1.03. The composite z-score in [7] was 1.31; in [9], 0.707; in [10], -0.173; in assay [11], 1.53; in assay [15], 3.06; in assay [17], 0.106. Also, the composite z-score was 1.98 in assay [18], 1.07 in assay [19] and 0.111 in assay [20]. Moreover, the z-score in assay [8] is 0.209 (inactive); in assay [12], -0.454 (inactive); in assay [13], -0.267 (inactive); in [14], 0.0073 (inactive); in [16], -0.187 (inactive).
